Screen size: about 48,000 compounds; about 13,000 (27%) showed an effect of 50% or more. The list shows a part of the results.
tested on: Wolbachia pipientis; test: Anti-Wolbachia Cell-Based Screen; format: functional; set-up: scale not given: in the data most compounds retested in dose-response had high values; conditions: 5 µM

Row | SMILES | Percent Effect
1 | COCc1n[nH]/c(=N\C(=O)c2c3c(nc4onc(C)c24)CCC3)s1 | 76.74%
2 | CCc1sc(C(=O)Nc2cnn(CC(=O)NC3CC3)c2)cc1C | -4.419%
3 | CCN1CCCC(c2c(-c3ccccc3)ncn2CC(N)=O)C1 (stereo not drawn) | 0.7504%
4 | COCC(=O)N1CCC(Oc2cccc(C)c2)CC1 | 14.96%
5 | CCc1nc(C2CCCN(C(=O)c3ccncc3)C2)no1 (stereo not drawn) | 123.6%
6 | CCC(=O)NCc1cc(Br)ccc1OC(F)F | -1.176%
7 | CN(C(=O)Cc1ccc2c(c1)OCCO2)C1CCCCC1 | -4.303%
8 | CCN(Cc1ccccc1Cl)Cn1nc(C)c2c(C)onc2c1=O | 88.73%
9 | CCCn1ncc(CN(Cc2cccnc2)Cc2cccs2)c1C | 103.6%
10 | CC(=O)N(C)CCc1nc(-c2cc(C(N)=O)co2)cs1 | -0.5467%
11 | CCOC(C)c1nc(CN2CCC(NC(C)C)CC2)cs1 (stereo not drawn) | 9.562%
12 | COc1ccc(CC(C)(O)CNC(=O)c2cccs2)cc1 (stereo not drawn) | 9.514%
13 | Cc1noc(C)c1CNCc1nn(-c2ccccc2)c2c1CCC2 | -8.034%
14 | Cc1cnn(CC2CCN(CC(O)c3ccccc3F)CC2)c1 (stereo not drawn) | -4.357%
15 | O=C(O)C(F)(F)F.O=S(=O)(c1cccs1)N1CCCn2cnc(CN3CCCC3)c2C1 | -2.227%
16 | CCn1cc(CN2CCCN(C(=O)CCc3ccncc3)CC2)cn1 | -3.575%
17 | CCc1cc(CN(C)Cc2nc(-c3sccc3C)oc2C)on1 | -5.101%
18 | COCCN1CCN(Cc2nc3c(s2)CCCC3)[C@H]2CS(=O)(=O)C[C@H]21 | -3.056%
19 | CS(=O)(=O)CCNC(=O)N(Cc1ccoc1)C1CCCCC1 | -12.04%
20 | O=C(O)C(F)(F)F.O=C(O)C(F)(F)F.c1cc(CN2CC[C@@H]3[C@@H](CO[C@H]3CN3CCOCC3)C2)cs1 | 92.79%
21 | CN1CCC(NC(=O)Nc2ccc(F)c(Br)c2)C1=O (stereo not drawn) | -1.465%
22 | CC(C)c1nc2cc(NC(=O)Cn3ccccc3=O)ccc2o1 | 6.336%
23 | CCCNC(=O)c1nc2c(o1)CN(c1ncccn1)C2 | -1.924%
24 | Cn1c(CC2CCS(=O)(=O)C2)nnc1SCCOc1ccccc1F (stereo not drawn) | 1.517%

Row | SMILES | Percent Effect
25 | CCCOCCn1ncc(N2CCCC2)cc1=O | 0.2704%
26 | CCS(=O)(=O)CC(C)NC(=O)N(C)Cc1cc(Cl)cn1C (stereo not drawn) | -1.914%
27 | Cc1cccc(Nc2c(C#N)c(=O)n(C)c(=O)n2C)c1 | -3.383%
28 | COc1ccc(CN2CCCn3nnc(COCC4CC4)c3C2)cc1.O=C(O)C(F)(F)F | -11.72%
29 | CCCc1nnsc1C(=O)NCC1CCN(c2ncccn2)CC1 | 3.898%
30 | O=C(c1ccc2cccnc2n1)N(Cc1ccsc1)CC1CCCO1 (stereo not drawn) | -29.46%
31 | COCCCNC(=O)CCn1nc(C)c2ccccc21 | 5.056%
32 | COc1ccc(C)cc1C1(CNc2cncc(Cl)n2)CCOCC1 | -4.03%
33 | CCn1cnnc1C1CCN(C(=O)C(OC)c2ccccc2)CC1 (stereo not drawn) | -2.664%
34 | CC(C)c1cc(C(=O)NCCn2nc3ccccn3c2=O)n[nH]1 | 7.227%
35 | CNC(=O)[C@H]1C[C@@H]2CN(S(=O)(=O)Cc3ccccc3)C[C@@H]2N1C.O=C(O)C(F)(F)F | -3.951%
36 | Cc1nn(CC(=O)O)c2nccc(-c3ccc(F)cc3)c12 | 132.8%
37 | CCCn1[nH]cc/c1=N\C(=O)CN1CCn2c(nnc2C2CC2)C1 | -10.08%
38 | Cc1ncsc1C(=O)N(C)Cc1cccc(Cl)c1 | -11.93%
39 | COc1ccc(F)cc1S(=O)(=O)N1CCN(CCn2ccnc2)CC1 | 123.5%
40 | c1ccc(-c2nc(CN3CCCC(Cn4cncn4)C3)no2)cc1 (stereo not drawn) | -1.614%
41 | CN(C)CCNC(=O)c1ccc(S(=O)(=O)N[C@@H]2CCNC2)cc1 | -7.63%
42 | CCOC(=O)c1sc2ccsc2c1CNC(=O)C(C)(C)C#N | 61.27%
43 | O=C1c2ncccc2C(CCO)N1Cc1ccccc1 (stereo not drawn) | 101.3%
44 | CCCc1cc(N2CCCC2Cn2cc(C)cn2)n2ncnc2n1 (stereo not drawn) | -1.643%
45 | Cn1cnnc1C1CCCN(C(=O)CCc2ccc3c(c2)OCO3)C1 (stereo not drawn) | 6.982%
46 | O=C(C1CCCCC1)N1CCCC([C@@H]2C[C@H](C(F)F)n3ncnc3N2)C1 (stereo partly drawn) | 100.7%
47 | CN(Cc1coc(-c2ccccc2)n1)CC1CCCN1c1cccnn1 (stereo not drawn) | 26.49%
48 | CCCn1nc2c(cc1=O)CN(CC1CCCCO1)CC2 (stereo not drawn) | -1.903%

— ChEMBL document CHEMBL3988442, “University of Dundee, Small-Polar-MMV Screening Library” (2021)
